Bioassay records from PubChem BioAssay.
Hits are enriched below; roughly 0.5% of the tested compounds scored in any of these assays.
E coli growth-1: bacterial growth inhibition, counter-screen for AddAB inhibitors; E. coli V3065 growth, OD600 absorbance, 18 h; inhibition, % at 11.9 µM; actives 0.27% (n = 330,000);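 active = inhibition above the campaign's mean inhibition across all tested compounds plus 3 SD, cut at about 9.9% in these data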;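 note: uninfected addAB+ strain grown without phage in ampicillin broth; 0% = DMSO wells and 100% = ciprofloxacin 0.95 µg/ml wells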
phage Ecoli inh: E. coli growth loss with phage present | growth absorbance | inhibition, % at 11.9 µM | actives 0.26% (n = 360,000); in the data active = inhibition above about 11%
AddAB inh: less growth of phage-infected E. coli with AddAB | E. coli expressing H. pylori AddAB, absorbance growth | inhibition, % at 11.9 µM | actives 0.29% (n = 330,000) | AID 435030; in the data active = inhibition above about 12%;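 note: 0% = vehicle wells of infected cells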
Tat transport: E. coli Tat transport inhibition. E. coli MC4100 TorA-mCherry Tat export, fluorescence. inhibition, % at 10 µM. actives 0.036% (n = 340,000);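 active = mean replicate inhibition at least 50% and at least half of replicates individually reaching 50%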;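 note: exported cargo escapes ClpAP degradation while cytoplasmic cargo is degraded and loses fluorescence; 0% = median of neutral control wells and 100% = median of NaSCN control wells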
E coli growth-2: inhibitors of Escherichia coli growth; OD600 absorbance (no concentration beside the values); actives 0.21% (n = 330,000); OD600, 23 h; stronger effect = lower value;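 active = OD600 absorbance below the run mean of sample wells minus 3.6 SD, in any replicate, cut at about 0.56 in these data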
AddAB conf: growth loss of T4-infected E. coli expressing H. pylori AddAB, confirmed | shares compounds with AddAB inh | E. coli V3065 expressing H. pylori AddAB, T4 phage, OD; T4 phage with gene 2 nonsense mutations | inhibition, % at 11.9 µM | actives 64% (n = 880) | AID 488942;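 active = mean inhibition above a set limit taken from the earlier primary screen, cut at about 13% in these data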;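 note: higher means less bacterial growth since AddAB block lets phage replicate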
RecBCD counter: AddAB counter-screen: growth loss of RecBCD+ E. coli infected with mutant T4 phage; shares compounds with AddAB inh; E. coli V66 + mutant T4 phage, OD growth; inhibition, % at 11.9 µM; actives 73% (n = 880);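 active = mean inhibition above the mean of solvent-only control wells plus 3 SD, cut at about 4% in these data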;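 note: optical density read after an 18 h incubation at 37 °C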
bact viab count: reduces bacterial viability, AddAB inhibitor counter-screen | shares compounds with AddAB inh | absorbance (AddAB counterscreen) | inhibition, % at 11.9 µM | actives 35% (n = 880); in the data active = inhibition above about 25%
RecBCD conf: confirmation: growth loss of phage-infected RecBCD+ E. coli (RecBCD inhibitor screen). shares compounds with phage Ecoli inh. E. coli V66 + T4 2- phage, growth OD. inhibition, % at 11.9 µM. actives 45% (n = 890). AID 651982;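 active = mean inhibition over triplicates exceeding the hit threshold derived in the original primary screen, cut at about 11% in these data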
Ecoli viability: inhibits E. coli viability, flagging RecBCD hits as nonselective; AID 651983; shares compounds with phage Ecoli inh; inhibition, % at 11.9 µM; absorbance (OD) growth; actives 29% (n = 890); in the data active = inhibition above about 20%;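 note: E. coli strain V66 grown with compound alone and no phage infection; 0% = bacteria with DMSO vehicle only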
AddAB phage OD: growth loss of phage-infected AddAB E. coli, RecBCD counter-screen | shares compounds with phage Ecoli inh | E. coli expressing H. pylori AddAB + T4 phage, OD growth; gene 2 mutant T4, recBCD-deleted host | inhibition, % at 11.9 µM | actives 45% (n = 890) | AID 651984;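 active = mean inhibition above the solvent-only control wells' mean plus 3 SD, cut at about 22% in these data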;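 note: higher means less bacterial growth from phage killing when AddAB is blocked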
The depositor's hits bear a star.

CCOC(=O)c1cn(-c2ccc(F)c(F)c2F)c2c(F)c(F)c(F)cc2c1=O was read as E coli growth-1 -1, phage Ecoli inh -1, AddAB inh 3, Tat transport 4 and E coli growth-2 0.69.
For CC(C)(C)OC(=O)CC1CC=CCC(CC(=O)NCCO)C(=O)NC(Cc2ccccc2)COC1=O (configuration not stated) the results were E coli growth-2 0.66.
`CCC(C)NC(=O)c1cn(CC)c2cc(N3CCN(C)CC3)c(F)cc2c1=O` (configuration not stated) gave E coli growth-1 95*, phage Ecoli inh 94*, AddAB inh 99*, E coli growth-2 0.075*, AddAB conf 100*, RecBCD counter 99*, bact viab count 100*, RecBCD conf 99*, Ecoli viability 99* and AddAB phage OD 100*.
For O=C(Nc1ccc(Cl)cc1)NN1CCCCCC1 the results were phage Ecoli inh 3, Tat transport 6 and E coli growth-2 0.62.
Cc1c(NC(=O)COc2cccc(F)c2)c(=O)n(-c2ccccc2)n1C was read as E coli growth-1 -1, phage Ecoli inh 3, AddAB inh 0, Tat transport -3 and E coli growth-2 0.7.
CCc1nnc(NS(=O)(=O)c2ccc(N=CC3=C(O)CC(C)(C)CC3=O)cc2)s1 was read as E coli growth-1 11*, phage Ecoli inh 14*, AddAB inh 17*, Tat transport -4, E coli growth-2 0.69, AddAB conf 11, RecBCD counter 5.9*, bact viab count 16, RecBCD conf 8, Ecoli viability 4 and AddAB phage OD 21*.
`COc1ccc(-c2cc(N3CCCC3)n3ncnc3n2)cc1` gave E coli growth-1 20*, phage Ecoli inh 14*, AddAB inh 17*, Tat transport -8, E coli growth-2 0.65, AddAB conf 21*, RecBCD counter 14*, bact viab count 15, RecBCD conf 9, Ecoli viability 12 and AddAB phage OD 18.
C/C(=N\Nc1ccc2nncn2n1)c1ccccn1 was read as E coli growth-1 27*, phage Ecoli inh 32*, AddAB inh 31*, AddAB conf 22*, RecBCD counter 29*, bact viab count 19, RecBCD conf 18*, Ecoli viability 27* and AddAB phage OD 21.
`Cc1cc(NC(c2ccc(Cl)cc2)c2ccc3cccnc3c2O)no1` (configuration not stated) gave E coli growth-1 33*, phage Ecoli inh 23*, AddAB inh 25*, Tat transport -1, E coli growth-2 0.69, AddAB conf 25*, RecBCD counter 23*, bact viab count 21, RecBCD conf 14*, Ecoli viability 15 and AddAB phage OD 25*.
Oc1c(C(c2ccc(Cl)cc2)N2CCCC2)cc(Cl)c2cccnc12 (configuration not stated) was read as E coli growth-1 24*, phage Ecoli inh 20*, AddAB inh 17*, Tat transport -3, E coli growth-2 0.59, AddAB conf 3, RecBCD counter 8.4*, bact viab count 1, RecBCD conf 7, Ecoli viability 8 and AddAB phage OD 7.
For CCOC(=O)C1(CCC(C)=NNC(N)=O)CC(C)(C)OC1=O (configuration not stated) the results were E coli growth-2 0.64.
`CC(=NOC(=O)c1cccc(C)c1)c1sc(-c2ccccc2)nc1C` gave E coli growth-2 0.72.
For O=C(Nc1oc2ccccc2c(=O)c1-c1ccccc1)c1ccco1 the results were phage Ecoli inh -2.
For CC(=NNc1ccc(F)cc1)c1ccc(N2CCOCC2)c(F)c1 the results were E coli growth-2 0.6.
Screening CCC(C)C(NC(=O)OC(C)(C)C)c1cn(C(Cc2ccc(O)cc2)C(=O)N2CCN(C(=O)OC(C)(C)C)CC2)nn1 (configuration not stated) returned E coli growth-2 0.68.
Screening O=C(Nc1ccccc1)C1=CC(c2coc3ccccc3c2=O)CC(OCCCCO)O1 (configuration not stated) returned E coli growth-2 0.64.
Screening CCCCN1CCC2C=CCC(C(=O)Nc3ccc(Cl)cc3Cl)C2C1=O (configuration not stated) returned E coli growth-2 0.66.
`CCn1cc(C(=O)O)c(=O)c2cc(F)c(N3CCN(C(=S)Nc4ccc(OC)cc4)CC3)cc21` gave E coli growth-1 101*, phage Ecoli inh 101*, AddAB inh 100*, Tat transport 72*, E coli growth-2 0.076*, AddAB conf 99*, RecBCD counter 99*, bact viab count 99*, RecBCD conf 104*, Ecoli viability 104* and AddAB phage OD 104*.
For COc1ccc(C(=O)NCC(=O)NN=Cc2ccc([N+](=O)[O-])s2)cc1OC the results were E coli growth-2 0.72.
`CN1C(=O)C(=NOC(=O)c2ccccc2Br)c2ccccc21` gave E coli growth-2 0.66.
O=C(NNC(=O)c1cc2ccccc2cc1O)Nc1ccc(Br)cc1 was read as E coli growth-1 11*, phage Ecoli inh 15*, AddAB inh 15*, Tat transport 2, E coli growth-2 0.69, AddAB conf 14*, RecBCD counter 17*, bact viab count 14, RecBCD conf 7, Ecoli viability 7 and AddAB phage OD 9.
